Measurements published in PubChem BioAssay AID720706 (Broad Institute, 2013).
Out of some 350,000 compounds screened, about 5,500 (1.6%) were called active.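 Rule for the calls: active = significant combined selectivity score with lowered wild-type GFP, culture density cut under 30%, mutant RFP and density less affected; inactive = any of these conditions unmet.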 The entries come from a sample that favours actives as a whole.

Test: GFP drop in mixed WT/humanized-ribosome E. coli culture – GFP/RFP fluorescence, OD600, single point, bacterial rRNA inhibitor project, primary screen (AID 720706)
Conditions: E. coli WT GFP vs humanized-ribosome RFP mutants, 24 h; GFP signal change (wild-type ribosome): stronger effect = lower value, DMSO median 0, no signal -100; OD600 change: measured here: OD600 growth, DMSO median 0, no signal -100; RFP signal change: measured here: RFP humanized mutant strains, DMSO median 0, no signal -100, concentration not given here
For `C[C@@H]1CN([C@@H](C)CO)S(=O)(=O)c2ccc(-c3cccc(C(=O)N(C)C)c3)cc2O[C@@H]1CN(C)C(=O)Nc1ccccc1`, the GFP signal change (wild-type ribosome) was -9.2% (inactive), the OD600 change was -5.97% and the RFP signal change was -2.53%. With `O=C(C[C@H]1C[C@H]2c3cc(NC(=O)C4CCOCC4)ccc3O[C@H]2[C@@H](CO)O1)NCCN1CCCCC1` the GFP signal change (wild-type ribosome) was 5.5% (inactive), the OD600 change was 7.29% and the RFP signal change was 1.6%. For `C[C@@H](Nc1nc(-c2ccccc2)nc2c1oc1ccccc12)C(=O)O`, the GFP signal change (wild-type ribosome) was -25.4% (active), the OD600 change was -3.54% and the RFP signal change was 7.03%. For `COc1ccccc1NC(=O)N1C[C@@H](O)COC[C@H]2O[C@@H](CC(=O)NCc3ccccc3)CC[C@@H]21`, the GFP signal change (wild-type ribosome) was -2.42% (inactive), the OD600 change was -2.65% and the RFP signal change was 2.34%. For `Cc1ccccc1-c1cnc2c(c1)C(=O)N([C@H](C)CO)C[C@H](C)[C@@H](CN(C)C(=O)c1ccccc1)O2`, the GFP signal change (wild-type ribosome) was -6.69% (inactive), the OD600 change was 1.45% and the RFP signal change was 1.42%. In the case of `Cn1nc(-c2ccccc2)c2cc([N+](=O)[O-])ccc21`, the GFP signal change (wild-type ribosome) is reported as 0.085% (inactive), the OD600 change is reported as 1.86% and the RFP signal change is reported as -0.696%. In the case of `O=C(Cc1cccs1)N/N=C/c1ccc(OCc2ccccc2)cc1`, the GFP signal change (wild-type ribosome) is reported as 6.88% (inactive), the OD600 change is reported as -2.65% and the RFP signal change is reported as -8.12%. In the case of `CC(C)NC(=O)N(C)C[C@H]1Oc2ccc(N)cc2CC(=O)N(C)C[C@H]1C`, the GFP signal change (wild-type ribosome) is reported as 1.15% (inactive), the OD600 change is reported as 1.28% and the RFP signal change is reported as -1.08%. In the case of `NN=C(NN=Cc1ccccc1)c1ccccc1`, the GFP signal change (wild-type ribosome) is reported as 3.05% (inactive), the OD600 change is reported as 19.4% and the RFP signal change is reported as -0.189%. For `N#C[C@H]1[C@H](c2ccccc2-c2ccc(F)cc2)[C@H](CO)N1C(=O)Cc1ccncc1`, the GFP signal change (wild-type ribosome) was -3.78% (inactive), the OD600 change was 7.17% and the RFP signal change was -0.986%. With `CC(C)c1ccc(NC(=O)C2CCCN(S(=O)(=O)c3cccnc3)C2)cc1` (stereo unspecified) the GFP signal change (wild-type ribosome) was -15.6% (inactive), the OD600 change was -14.1% and the RFP signal change was -1.15%. With `Cc1cccc(C)c1N1C(=O)CN(Cc2ccccc2)C1=S` the GFP signal change (wild-type ribosome) was -22.1% (active), the OD600 change was -16.8% and the RFP signal change was -3.28%. With `c1ccc(COc2nsnc2N2CCOCC2)cc1` the GFP signal change (wild-type ribosome) was 0.165% (inactive), the OD600 change was -14.3% and the RFP signal change was -6.39%. With `CS(=O)(=O)N1CCCCN2[C@@H](CO)[C@@H](c3ccc(Br)cc3)[C@@H]2C1` the GFP signal change (wild-type ribosome) was 5.32% (inactive), the OD600 change was 1.18% and the RFP signal change was 3.67%. For `COc1cc(/C=C/C(=O)N2CCc3ccccc3C2)cc(OC)c1OC`, the GFP signal change (wild-type ribosome) was -21.8% (active), the OD600 change was -16.9% and the RFP signal change was 0.83%. In the case of `Cc1noc(C)c1S(=O)(=O)Nc1ccc2c(c1)C(=O)N([C@@H](C)CO)C[C@@H](C)[C@H](CN(C)C(=O)NC(C)C)OCCCC[C@@H](C)O2`, the GFP signal change (wild-type ribosome) is reported as 4.36% (inactive), the OD600 change is reported as 7.55% and the RFP signal change is reported as -2.26%. For `CCCNC(=O)c1cc2c(c(-c3cccc(-c4ccc(C#N)cc4)c3)n1)[C@@H](CCO)N(C(=O)CC)C2`, the GFP signal change (wild-type ribosome) was -28.9% (active), the OD600 change was -16.6% and the RFP signal change was 9.41%. In the case of `COc1cc(CN2CC3(CN(S(=O)(=O)c4cccs4)C3)c3c(n(C)c4cc(OC)ccc34)[C@H]2CO)cc(OC)c1`, the GFP signal change (wild-type ribosome) is reported as 4.45% (inactive), the OD600 change is reported as -5.95% and the RFP signal change is reported as -2.78%. For `O=C([C@H]1[C@H](CO)[C@H]2Cn3c(ccc(-c4ccccc4)c3=O)[C@@H]1N2Cc1cccnc1)N1CCOCC1`, the GFP signal change (wild-type ribosome) was 5.29% (inactive), the OD600 change was 5.22% and the RFP signal change was 0.504%. For `CCCC#Cc1cnc2c(c1)C(=O)N([C@H](C)CO)C[C@@H](C)[C@@H](CN(C)C(=O)Nc1ccccc1OC)O2`, the GFP signal change (wild-type ribosome) was 4.88% (inactive), the OD600 change was 7.2% and the RFP signal change was -1.58%. With `COc1ccccc1C(=O)Nc1ccc2c(c1)C(=O)N(C)C[C@@H](OC)[C@@H](C)CN(CC1CC1)[C@@H](C)CO2` the GFP signal change (wild-type ribosome) was -1.52% (inactive), the OD600 change was -3.13% and the RFP signal change was 0.12%. In the case of `C[C@@H]1CCCCO[C@H](CN(C)Cc2ccc(C(=O)Nc3ccccc3N)cc2)[C@H](C)CN([C@H](C)CO)C(=O)c2cc(N(C)C)ccc2O1`, the GFP signal change (wild-type ribosome) is reported as 4.58% (inactive), the OD600 change is reported as 1.72% and the RFP signal change is reported as 2.24%. With `COC(=O)C[C@@H]1C[C@@H]2c3cc(NC(=O)NC4CCCC4)ccc3O[C@@H]2[C@@H](CO)O1` the GFP signal change (wild-type ribosome) was 1.15% (inactive), the OD600 change was -0.449% and the RFP signal change was -0.687%. For `O=C(/C=C\c1cn(-c2ccccc2)nc1-c1cccs1)N1CCOCC1`, the GFP signal change (wild-type ribosome) was -25.3% (active), the OD600 change was -11.3% and the RFP signal change was -10.9%. With `c1ccc2sc(NN=C3CCCC3)nc2c1` the GFP signal change (wild-type ribosome) was -34.8% (active), the OD600 change was -19.9% and the RFP signal change was 0.135%. For `CNS(=O)(=O)c1cccc(C(=O)OCC(=O)N2c3ccccc3NC(=O)C2(C)C)c1`, the GFP signal change (wild-type ribosome) was -0.594% (inactive), the OD600 change was 2.51% and the RFP signal change was -1.67%. For `CO[C@H]1CC[C@@H]2CCOc3c(C#N)cccc3C(=O)N(C)C[C@H](C)C(=O)N(C)C[C@H]1O2`, the GFP signal change (wild-type ribosome) was 3.92% (inactive), the OD600 change was -1.31% and the RFP signal change was -1.65%. For `CC(C)NC(=O)N(C)C[C@H]1Oc2cc(-c3cncnc3)ccc2S(=O)(=O)N([C@@H](C)CO)C[C@H]1C`, the GFP signal change (wild-type ribosome) was 3.27% (inactive), the OD600 change was 3.02% and the RFP signal change was -2.21%. In the case of `C=CCOC(=O)c1ccccc1C(=O)OCC=C`, the GFP signal change (wild-type ribosome) is reported as 7.54% (inactive), the OD600 change is reported as 7.92% and the RFP signal change is reported as 12%. For `COc1ccc(C(=O)C2CCCN(Cc3ccc4nonc4c3)C2)c(C)c1` (stereo unspecified), the GFP signal change (wild-type ribosome) was -32.5% (active), the OD600 change was -18.1% and the RFP signal change was -4.26%. With `CCn1c(C)c(C)c2cc(C(=O)N3CCN(c4cccc(C)c4C)CC3)ccc21` the GFP signal change (wild-type ribosome) was 13.4% (inactive), the OD600 change was -10.1% and the RFP signal change was 8.15%. With `C[C@@H]1CN([C@H](C)CO)C(=O)c2cccc(NC(=O)Nc3ccc(F)cc3)c2O[C@@H]1CN(C)C(=O)Nc1ccc(C(F)(F)F)cc1` the GFP signal change (wild-type ribosome) was -3.92% (inactive), the OD600 change was -1.07% and the RFP signal change was -2.09%.
